Rows were chosen to be rich in hits. Some 11% of all compounds tested hit in one or more screens of this group.
HEK293 tox: cytotoxic compounds in HEK 293 cells; actives 6.6% (n = 94,000); Potency, µM (top dose mostly 115 µM), for inactives: at the highest dose activity change, negative = cytotoxicity, actives largely listed as inhibitors; AID 1345083; HEK 293 viability, ATP luminescence (CellTiter-Glo), 48-72 h; also: nearly all actives have a fitted effect of over 60% in size
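HEK 293 cells seeded at 250 cells/well were exposed to compound for 48 or 72 hr at 37 degree Celsius. Viability taken as ATP content by CellTiter-Glo luminescence.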
hNpr1 antagonist: antagonists of human natriuretic peptide receptor Npr1. P16066. HEK293 hNpr1 GloSensor cGMP, ANP-stimulated luminescence. AID 1347048. Potency, µM (series often up to 46.3 µM), for the others: top-dose activity change, negative = inhibition, actives largely listed as inhibitors. actives 1.6% (n = 76,000); calls by dose curve; also: nearly all actives have a fitted effect of over 60% in size
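Compound pre-incubated 30 min at room temperature on GloSensor-loaded HEK293 cells stably carrying hNpr1 and the pGS-40F cGMP biosensor. Stimulation uses hNppA at 0.1 nM final; luminescence is taken at baseline and 20 min post-agonist.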
Luciferase inh: blocks purified firefly luciferase enzyme activity; actives 2.5% (n = 76,000); purified P. pyralis luciferase, luminescence, biochemical; Potency, µM (doses to about 115 µM), usual class: inhibitors; AID 1347043; also: nearly all actives have a fitted effect of over 65% in size
Target sequence (P08659 whole entry, looked up): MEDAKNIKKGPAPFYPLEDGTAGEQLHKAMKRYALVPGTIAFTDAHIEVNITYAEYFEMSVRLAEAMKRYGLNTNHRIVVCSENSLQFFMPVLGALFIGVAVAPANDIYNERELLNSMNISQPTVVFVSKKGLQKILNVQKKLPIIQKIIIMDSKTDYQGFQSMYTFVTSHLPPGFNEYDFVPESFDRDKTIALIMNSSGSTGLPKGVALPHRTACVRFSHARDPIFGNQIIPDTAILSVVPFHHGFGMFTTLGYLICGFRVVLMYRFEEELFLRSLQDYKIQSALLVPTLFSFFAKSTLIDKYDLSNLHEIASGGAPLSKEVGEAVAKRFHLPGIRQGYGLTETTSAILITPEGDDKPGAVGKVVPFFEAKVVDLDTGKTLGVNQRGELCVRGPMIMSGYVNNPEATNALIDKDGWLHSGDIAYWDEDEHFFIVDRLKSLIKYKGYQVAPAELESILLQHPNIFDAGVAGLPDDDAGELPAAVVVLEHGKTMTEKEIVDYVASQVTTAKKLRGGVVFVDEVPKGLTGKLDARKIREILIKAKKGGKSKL
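Cell-free enzyme assay, 10nM P. pyralis luciferase, luciferin and ATP each at 10uM. Inhibition profiled over a 6-point titration, read as luminescence.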
3T3 cytotox: NIH 3T3 cell cytotoxicity | NIH 3T3 viability, CellTiter-Glo ATP luminescence, 48-72 h | Potency, µM (top dose mostly 96.7 µM), for the others: at the highest dose activity change, negative = cytotoxicity, hits mostly inhibitors | actives 4.3% (n = 94,000); also: nearly all actives have a fitted effect of over 55% in size
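Cytotoxicity was measured by CellTiter-Glo ATP luminescence after 48 or 72 h compound exposure at 37 °C. Mouse NIH 3T3 fibroblasts were seeded at 400 cells/well and dosed by 23 nL pin transfer.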
Numbers without * were called inactive; i = inactive; ? = inconclusive; / = no result given; [ ] = another dose, or the depositor's remark. Unless noted, calls follow the shape of the dose curve; as a rule, active = well fitted curve in the direction sought with a large enough effect; inconclusive = small, poorly fitted or top-dose-only effect, or another doubt; inactive = no such curve, though single readings can be large; an effect the other way counts as inactive or inconclusive. % is scaled to controls: 0 for no effect and ±100 for the full control effect; potency is read from the fitted curve at half-maximal effect.

SMILES	HEK293 tox	hNpr1 antagonist	Luciferase inh	3T3 cytotox
CN(C)CCN(C)C(=O)c1ccc2c(c1)NC(C)(CCCCc1ccccc1)CO2 (stereo not drawn)	100µM*	0%[70.6 µM]	i	32µM*
Cc1c(CN2C[C@@H](COc3ccccc3)[C@H](C(N)=O)C2)cnn1C	-3%	1%	i	-3%
COc1cc(CNC(=O)c2nc(C(O)c3ccccn3)oc2C)cc(OC)c1 (stereo not drawn)	?	-16%[70.6 µM]	i	79µM*
COc1ccc(NC(=O)N2CCC(N3CC4CC(C3)[C@H]3CCCC(=O)N3C4)CC2)cc1 (stereo partly drawn)	5%	0%	i	1%
Cc1ccc(N2Cc3c(ncnc3N3CCN(c4ncccn4)CC3)N(C)CC2=O)cc1	-20%	1%	i	-10%
CC1=C[C@@H](CNC(=O)COc2ccccc2)[C@H](C(C)C)C[C@H]1Cc1nnc(-c2cncn2C)o1	50µM*	-24%	i	?
CCSc1ncc(CN2CCN(c3nc(C)cnc3C)CC2)cn1	-30%	-1%	i	?
Cc1ccsc1C(=O)N1CCC[C@H](n2c(=O)n(CC3CC3)c3cccnc32)C1	25µM*	-23%	i	?
CN(C)C(=O)c1ccnc(-c2nnc3ccc(N4CCCCC4)nn23)c1	5%[172 µM]	-2%[70.6 µM]	i	32µM*
NC[C@H]1O[C@@H](CO)[C@@H](O)[C@H]1N1CCN(c2ccccn2)CC1	-7%[172 µM]	2%[70.6 µM]	i	-18%[174 µM]
Cc1cccc(OCC(=O)N2CCC3(CC2)NC(=O)N(c2ccccc2Cl)N3)c1	?	-15%	i	?
COc1ccc(CN2Cc3cc(NC(=O)Cc4ccccc4)ccc3OC(C)C2=O)cc1 (stereo not drawn)	?	-17%	i	?
Cc1noc(C)c1[S+](=O)([O-])N1CCC2(C1)N=C(c1cccnc1)C(=O)N2 (stereo not drawn)	0%	-1%	i	-11%
Cc1cc(-c2cc3c(cn2)CN(Cc2c[nH]c4ccccc24)CCN3)ccn1	112µM*	-6%[70.6 µM]	?	?
Cc1ccc(NC(=O)N2CC[C@@H]3C(=O)NCCCCCCN(Cc4ccncc4)[C@@H]3C2)cc1C	?	-3%	i	?
CCN1c2cc(C(=O)Nc3ccc(F)c(F)c3)ccc2C(=O)N2CCCCC21 (stereo not drawn)	40µM*	0%	i	?
O[C@H]1CN[C@H](c2nc(-c3ccc(OC(F)(F)F)cc3)no2)C1	?	-18%[70.6 µM]	32µM*	-26%[174 µM]
N#Cc1ccc(CN2CCCCCNC(=O)[C@@H]3CCC[C@@H]32)cc1	79µM*	-9%	i	?
Clc1ccc(-c2cnc3n[nH]c(-c4ccccc4)c3n2)cc1	79µM*	-11%[70.6 µM]	i	28µM*
Cc1ccc(Nc2ccnc(N3CCCC(C(=O)NCc4cccc(F)c4)C3)n2)cc1 (stereo not drawn)	50µM*	/	/	?
COCCN[C@@H]1C[C@@H]2c3[nH]c4ccccc4c3C[C@@H](C(=O)OC)N2[C@H](c2ccc(C(F)(F)F)cc2)C1	35µM*	-2%	i	45µM*
COCCNC(=O)[C@H]1C[C@H](Oc2ccccc2)CN1C(=O)NCc1ccc(OC)cc1	0%	1%	i	-4%
COc1ccc(-c2cc(N3CCN(C(=O)c4c[nH]c5ccccc45)CC3)n[nH]2)cc1	?	0%	i	25µM*
CCn1nc(-c2cccc(-c3ccnn3C)c2)nc1N(C)C	79µM*	-2%	i	-21%
COc1cccc(CN2CC[C@H]3C(=O)NCCCCCCN(Cc4ccncc4)[C@@H]3C2)n1	-11%	-12%	i	-24%
SMILES	HEK293 tox	hNpr1 antagonist	Luciferase inh	3T3 cytotox
CN(C)c1cccc(C(=O)NC2CCCN(c3cc(-c4ccc(Cl)cc4)[nH]n3)C2)c1 (stereo not drawn)	?	-19%	?	?
CN(C)c1ccc(C(=O)NC2CCCN(c3cc(-c4ccccc4)[nH]n3)C2)cc1 (stereo not drawn)	?	-14%	28µM*	?
C[S+](=O)([O-])NC1CCN(C(=O)c2ccc(-c3ncccc3C#N)cc2)CC1	-26%	/	/	-34%
CCOc1ccc(NC(=O)c2cc(-c3ccc[nH]3)n[nH]2)cc1	6%	3%	7.1µM*	1%
O=C(CCc1nc(-c2ccccc2)no1)NC1CCCN(CCCc2ccccc2)C1 (stereo not drawn)	45µM*	-9%	i	?
Cc1noc2c(NCCN(C)C)cc(-c3ccc(F)cc3)nc12	?	1%[70.6 µM]	i	40µM*
CC1CCC(NC(=O)c2cc3n(n2)CC(c2ccc4c(c2)OCO4)OC3)CC1 (stereo not drawn)	22µM*	-9%	i	?

Screens: PubChem, National Center for Advancing Translational Sciences (NCATS)
